The supplement of paper PMC11732987, “Enantioselective OTUD7B fragment discovery through chemoproteomics screening and high-throughput optimisation” (Communications Chemistry, 2025)

Legend:
Experiment in all cases: log2 ratio of Biotin-Ahx-Ub-VS probe labelling (fragment/DMSO); higher = less target engagement (more negative = stronger competition), active = hit call of the paper (q ≤ 0.05, log2 ratio ≤ -1)
Conditions in all cases: compound concentration: 200 uM; treatment time: 3 h
USP42 = biological target: T1, USP42 (UniProt Q9H9J4)
T1 sequence (whole entry): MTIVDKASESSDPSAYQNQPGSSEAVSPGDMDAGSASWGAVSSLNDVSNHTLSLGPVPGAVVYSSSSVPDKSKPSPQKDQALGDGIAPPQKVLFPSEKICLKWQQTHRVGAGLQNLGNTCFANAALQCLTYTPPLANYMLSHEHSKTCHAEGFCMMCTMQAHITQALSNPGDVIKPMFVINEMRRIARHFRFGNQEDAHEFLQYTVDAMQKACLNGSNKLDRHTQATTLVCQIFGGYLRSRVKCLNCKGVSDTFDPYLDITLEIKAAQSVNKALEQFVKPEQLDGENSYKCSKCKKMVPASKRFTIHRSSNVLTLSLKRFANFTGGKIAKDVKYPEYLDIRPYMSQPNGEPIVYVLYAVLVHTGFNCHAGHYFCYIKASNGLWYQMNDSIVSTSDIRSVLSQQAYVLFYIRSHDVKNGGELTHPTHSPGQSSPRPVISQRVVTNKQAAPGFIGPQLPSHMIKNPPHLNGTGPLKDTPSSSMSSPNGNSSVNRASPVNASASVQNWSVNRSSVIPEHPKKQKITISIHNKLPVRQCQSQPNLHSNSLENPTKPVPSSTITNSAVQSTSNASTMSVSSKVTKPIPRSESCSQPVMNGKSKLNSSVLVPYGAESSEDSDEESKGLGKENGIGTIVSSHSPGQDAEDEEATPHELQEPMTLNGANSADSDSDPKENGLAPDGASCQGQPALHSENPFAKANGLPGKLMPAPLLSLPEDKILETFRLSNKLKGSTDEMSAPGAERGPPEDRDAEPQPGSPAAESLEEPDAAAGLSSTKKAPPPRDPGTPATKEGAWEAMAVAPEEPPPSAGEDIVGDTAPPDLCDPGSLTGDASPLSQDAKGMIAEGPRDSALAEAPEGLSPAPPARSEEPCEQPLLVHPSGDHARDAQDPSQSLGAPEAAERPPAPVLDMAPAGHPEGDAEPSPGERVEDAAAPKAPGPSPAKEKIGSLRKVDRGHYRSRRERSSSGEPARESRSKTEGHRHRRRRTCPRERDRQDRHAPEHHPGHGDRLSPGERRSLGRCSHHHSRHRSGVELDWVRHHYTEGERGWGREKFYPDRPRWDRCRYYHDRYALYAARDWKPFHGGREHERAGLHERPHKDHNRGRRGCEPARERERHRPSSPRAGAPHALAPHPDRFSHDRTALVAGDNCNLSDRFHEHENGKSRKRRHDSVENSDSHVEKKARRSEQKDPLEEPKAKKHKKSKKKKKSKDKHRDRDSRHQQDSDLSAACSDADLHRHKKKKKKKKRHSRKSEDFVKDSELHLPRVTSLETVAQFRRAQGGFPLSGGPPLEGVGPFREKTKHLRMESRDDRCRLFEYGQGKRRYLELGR
Method in brief: (§1)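 HEK293T lysate (495 µg per sample, in Tris/CHAPS/IGEPAL buffer with protease inhibitors) was exposed in triplicate for 3 h to fragment at 200 µM or to vehicle, then to Biotin-Ahx-Ub-VS at 0.5 µM final for 1 h. Labelled DUBs were enriched on NeutrAvidin, digested with LysC and trypsin, and analysed by diaPASEF LC-MS/MS. Spectronaut label-free quantities were normalised to the global median, and values are average log2 ratios of fragment over vehicle from an unpaired t-test. Only proteins with ≥2 unique peptides were used.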

USP46 = USP46 (UniProt P62068)
USP46, sequence (P62068 whole entry): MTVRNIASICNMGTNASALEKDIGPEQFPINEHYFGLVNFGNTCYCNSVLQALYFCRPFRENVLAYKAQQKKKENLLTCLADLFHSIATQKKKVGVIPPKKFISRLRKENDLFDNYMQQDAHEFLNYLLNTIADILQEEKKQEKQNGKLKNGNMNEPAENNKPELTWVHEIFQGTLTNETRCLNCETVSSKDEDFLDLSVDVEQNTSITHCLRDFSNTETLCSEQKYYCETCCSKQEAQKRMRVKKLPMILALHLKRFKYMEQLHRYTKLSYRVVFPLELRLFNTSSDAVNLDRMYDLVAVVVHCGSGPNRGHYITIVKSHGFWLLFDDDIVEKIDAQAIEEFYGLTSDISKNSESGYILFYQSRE
Method in brief: as §1

USP47 = biological target: T2, USP47 (UniProt Q96K76)
T2 sequence (whole entry): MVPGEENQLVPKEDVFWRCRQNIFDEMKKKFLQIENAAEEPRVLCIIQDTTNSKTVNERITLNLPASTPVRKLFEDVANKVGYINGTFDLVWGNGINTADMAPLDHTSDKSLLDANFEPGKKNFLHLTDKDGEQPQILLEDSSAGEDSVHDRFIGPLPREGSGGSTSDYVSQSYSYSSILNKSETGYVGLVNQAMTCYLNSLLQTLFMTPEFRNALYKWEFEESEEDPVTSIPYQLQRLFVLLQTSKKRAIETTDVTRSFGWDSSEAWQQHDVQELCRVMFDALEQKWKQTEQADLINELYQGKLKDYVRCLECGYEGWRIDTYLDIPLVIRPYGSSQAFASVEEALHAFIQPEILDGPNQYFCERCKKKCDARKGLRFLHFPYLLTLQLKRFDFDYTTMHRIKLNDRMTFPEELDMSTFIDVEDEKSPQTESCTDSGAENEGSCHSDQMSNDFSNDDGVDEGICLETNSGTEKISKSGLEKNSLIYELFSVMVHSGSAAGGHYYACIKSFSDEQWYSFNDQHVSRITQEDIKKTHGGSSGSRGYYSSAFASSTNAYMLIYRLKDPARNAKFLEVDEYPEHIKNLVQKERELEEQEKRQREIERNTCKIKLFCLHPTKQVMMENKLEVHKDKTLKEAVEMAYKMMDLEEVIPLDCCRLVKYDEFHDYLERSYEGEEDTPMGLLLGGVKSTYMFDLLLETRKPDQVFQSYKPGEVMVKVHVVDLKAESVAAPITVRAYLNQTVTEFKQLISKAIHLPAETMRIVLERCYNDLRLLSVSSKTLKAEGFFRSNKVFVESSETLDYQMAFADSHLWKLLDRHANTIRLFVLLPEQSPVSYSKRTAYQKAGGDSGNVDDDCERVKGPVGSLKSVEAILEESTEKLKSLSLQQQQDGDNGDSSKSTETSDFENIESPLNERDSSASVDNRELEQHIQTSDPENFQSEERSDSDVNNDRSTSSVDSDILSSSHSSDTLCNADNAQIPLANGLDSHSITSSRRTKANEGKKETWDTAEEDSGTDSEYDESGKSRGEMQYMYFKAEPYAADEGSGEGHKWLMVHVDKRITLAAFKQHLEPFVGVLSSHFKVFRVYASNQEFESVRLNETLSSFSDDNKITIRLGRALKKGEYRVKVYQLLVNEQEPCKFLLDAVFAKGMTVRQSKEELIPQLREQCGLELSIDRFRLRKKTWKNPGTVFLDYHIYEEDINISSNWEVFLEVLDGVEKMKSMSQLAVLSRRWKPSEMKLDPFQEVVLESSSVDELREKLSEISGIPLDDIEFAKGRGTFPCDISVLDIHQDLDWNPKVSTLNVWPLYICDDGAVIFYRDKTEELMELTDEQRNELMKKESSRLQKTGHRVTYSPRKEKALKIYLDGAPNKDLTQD
Method in brief: as §1

USP48 = biological target: T3, USP48 (UniProt Q86UV5)
T3 sequence (whole entry): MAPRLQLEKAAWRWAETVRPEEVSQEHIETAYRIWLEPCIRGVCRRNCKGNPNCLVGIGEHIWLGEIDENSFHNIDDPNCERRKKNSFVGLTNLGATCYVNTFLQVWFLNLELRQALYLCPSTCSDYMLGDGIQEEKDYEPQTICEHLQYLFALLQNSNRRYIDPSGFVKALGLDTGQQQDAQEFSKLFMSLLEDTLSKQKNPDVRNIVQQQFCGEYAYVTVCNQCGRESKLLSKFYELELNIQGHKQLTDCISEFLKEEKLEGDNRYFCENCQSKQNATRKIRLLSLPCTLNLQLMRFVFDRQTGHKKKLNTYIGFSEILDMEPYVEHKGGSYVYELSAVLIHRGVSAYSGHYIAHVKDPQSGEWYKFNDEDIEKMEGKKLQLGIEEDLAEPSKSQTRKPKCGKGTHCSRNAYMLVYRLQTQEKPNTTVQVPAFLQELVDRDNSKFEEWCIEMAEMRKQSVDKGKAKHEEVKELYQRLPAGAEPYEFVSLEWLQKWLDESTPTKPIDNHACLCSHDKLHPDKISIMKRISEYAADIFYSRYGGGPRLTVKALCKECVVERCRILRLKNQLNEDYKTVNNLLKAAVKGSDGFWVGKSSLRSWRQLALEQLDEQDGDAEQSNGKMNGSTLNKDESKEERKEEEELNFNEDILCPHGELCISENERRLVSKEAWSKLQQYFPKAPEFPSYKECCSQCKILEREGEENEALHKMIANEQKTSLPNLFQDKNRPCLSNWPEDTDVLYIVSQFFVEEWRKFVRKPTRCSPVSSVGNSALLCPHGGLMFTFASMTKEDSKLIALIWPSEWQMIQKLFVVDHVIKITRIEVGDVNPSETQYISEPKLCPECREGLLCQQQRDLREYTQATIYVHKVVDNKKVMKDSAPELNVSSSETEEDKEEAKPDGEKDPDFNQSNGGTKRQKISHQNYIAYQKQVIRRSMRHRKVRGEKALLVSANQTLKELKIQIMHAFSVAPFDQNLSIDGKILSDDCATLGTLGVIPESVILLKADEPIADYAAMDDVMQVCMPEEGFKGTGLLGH
Method in brief: as §1

USP5 = biological target: T4, USP5 (UniProt P45974)
T4 sequence (whole entry): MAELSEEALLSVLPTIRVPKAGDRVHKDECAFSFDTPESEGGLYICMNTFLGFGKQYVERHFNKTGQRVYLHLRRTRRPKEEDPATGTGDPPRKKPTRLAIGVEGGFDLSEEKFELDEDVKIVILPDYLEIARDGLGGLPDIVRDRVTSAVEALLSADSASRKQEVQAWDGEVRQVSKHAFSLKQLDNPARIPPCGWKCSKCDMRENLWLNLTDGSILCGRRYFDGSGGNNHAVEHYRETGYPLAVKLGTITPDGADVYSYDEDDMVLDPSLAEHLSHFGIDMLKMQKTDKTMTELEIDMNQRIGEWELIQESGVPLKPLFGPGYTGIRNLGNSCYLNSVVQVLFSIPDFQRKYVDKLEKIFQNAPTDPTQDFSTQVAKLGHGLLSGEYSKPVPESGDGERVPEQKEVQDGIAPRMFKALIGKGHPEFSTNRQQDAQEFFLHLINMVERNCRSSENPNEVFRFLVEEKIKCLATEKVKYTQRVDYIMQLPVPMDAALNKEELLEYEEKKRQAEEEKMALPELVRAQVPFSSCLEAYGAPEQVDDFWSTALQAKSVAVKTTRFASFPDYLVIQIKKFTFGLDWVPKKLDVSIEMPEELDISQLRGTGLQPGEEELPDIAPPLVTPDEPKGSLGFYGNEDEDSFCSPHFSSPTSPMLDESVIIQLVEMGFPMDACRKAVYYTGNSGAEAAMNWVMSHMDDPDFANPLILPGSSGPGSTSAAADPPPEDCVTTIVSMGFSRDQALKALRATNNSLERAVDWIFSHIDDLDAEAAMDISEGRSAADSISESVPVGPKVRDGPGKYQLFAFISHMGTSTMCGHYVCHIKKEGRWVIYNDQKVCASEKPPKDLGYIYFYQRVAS
Method in brief: as §1

USP54 = USP54 (UniProt Q70EL1)
USP54, sequence (Q70EL1 whole entry): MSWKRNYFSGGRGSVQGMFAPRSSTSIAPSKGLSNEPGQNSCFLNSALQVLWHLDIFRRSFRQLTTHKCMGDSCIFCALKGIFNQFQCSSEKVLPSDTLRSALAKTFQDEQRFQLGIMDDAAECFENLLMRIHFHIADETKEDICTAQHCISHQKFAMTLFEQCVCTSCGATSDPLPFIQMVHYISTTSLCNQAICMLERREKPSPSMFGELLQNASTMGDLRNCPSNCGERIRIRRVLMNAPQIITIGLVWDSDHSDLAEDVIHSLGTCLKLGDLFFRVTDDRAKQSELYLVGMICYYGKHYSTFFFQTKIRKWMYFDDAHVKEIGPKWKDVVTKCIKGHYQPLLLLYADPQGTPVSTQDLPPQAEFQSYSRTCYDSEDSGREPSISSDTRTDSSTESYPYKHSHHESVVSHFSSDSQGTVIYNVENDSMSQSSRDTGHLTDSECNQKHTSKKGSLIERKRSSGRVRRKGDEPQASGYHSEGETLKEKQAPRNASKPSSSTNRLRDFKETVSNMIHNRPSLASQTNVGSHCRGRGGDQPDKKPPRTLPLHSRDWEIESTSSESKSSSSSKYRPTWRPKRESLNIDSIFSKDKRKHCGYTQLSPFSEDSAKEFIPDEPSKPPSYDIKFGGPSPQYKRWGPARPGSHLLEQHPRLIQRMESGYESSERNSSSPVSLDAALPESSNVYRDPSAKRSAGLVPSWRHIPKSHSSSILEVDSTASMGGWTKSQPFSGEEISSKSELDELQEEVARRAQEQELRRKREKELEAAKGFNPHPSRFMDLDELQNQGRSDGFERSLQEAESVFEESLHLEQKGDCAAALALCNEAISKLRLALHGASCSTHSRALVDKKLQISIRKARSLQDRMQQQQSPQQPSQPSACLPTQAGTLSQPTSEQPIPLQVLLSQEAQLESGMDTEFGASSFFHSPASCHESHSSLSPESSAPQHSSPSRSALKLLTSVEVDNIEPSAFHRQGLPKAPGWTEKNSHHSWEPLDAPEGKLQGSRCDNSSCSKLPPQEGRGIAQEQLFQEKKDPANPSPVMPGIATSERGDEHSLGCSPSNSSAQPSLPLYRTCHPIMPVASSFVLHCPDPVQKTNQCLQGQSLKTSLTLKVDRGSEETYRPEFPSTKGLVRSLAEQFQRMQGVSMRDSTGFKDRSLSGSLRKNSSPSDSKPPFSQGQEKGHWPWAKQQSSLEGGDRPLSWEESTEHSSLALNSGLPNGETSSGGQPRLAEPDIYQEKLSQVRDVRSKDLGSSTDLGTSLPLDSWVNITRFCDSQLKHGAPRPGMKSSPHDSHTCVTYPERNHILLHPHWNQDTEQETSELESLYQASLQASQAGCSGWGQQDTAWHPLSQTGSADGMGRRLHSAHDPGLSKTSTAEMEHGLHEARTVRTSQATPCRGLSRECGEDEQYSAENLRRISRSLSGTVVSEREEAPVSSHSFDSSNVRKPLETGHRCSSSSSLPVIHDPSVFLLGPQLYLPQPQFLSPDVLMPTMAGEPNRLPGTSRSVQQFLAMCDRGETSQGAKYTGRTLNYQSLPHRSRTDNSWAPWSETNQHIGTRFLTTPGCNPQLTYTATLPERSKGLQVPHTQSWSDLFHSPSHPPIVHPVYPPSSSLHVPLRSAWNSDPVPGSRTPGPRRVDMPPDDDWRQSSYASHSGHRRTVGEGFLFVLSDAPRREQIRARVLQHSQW
Method in brief: as §1

USP7 = USP7 (UniProt Q93009)
USP7, sequence (Q93009 whole entry, looked up): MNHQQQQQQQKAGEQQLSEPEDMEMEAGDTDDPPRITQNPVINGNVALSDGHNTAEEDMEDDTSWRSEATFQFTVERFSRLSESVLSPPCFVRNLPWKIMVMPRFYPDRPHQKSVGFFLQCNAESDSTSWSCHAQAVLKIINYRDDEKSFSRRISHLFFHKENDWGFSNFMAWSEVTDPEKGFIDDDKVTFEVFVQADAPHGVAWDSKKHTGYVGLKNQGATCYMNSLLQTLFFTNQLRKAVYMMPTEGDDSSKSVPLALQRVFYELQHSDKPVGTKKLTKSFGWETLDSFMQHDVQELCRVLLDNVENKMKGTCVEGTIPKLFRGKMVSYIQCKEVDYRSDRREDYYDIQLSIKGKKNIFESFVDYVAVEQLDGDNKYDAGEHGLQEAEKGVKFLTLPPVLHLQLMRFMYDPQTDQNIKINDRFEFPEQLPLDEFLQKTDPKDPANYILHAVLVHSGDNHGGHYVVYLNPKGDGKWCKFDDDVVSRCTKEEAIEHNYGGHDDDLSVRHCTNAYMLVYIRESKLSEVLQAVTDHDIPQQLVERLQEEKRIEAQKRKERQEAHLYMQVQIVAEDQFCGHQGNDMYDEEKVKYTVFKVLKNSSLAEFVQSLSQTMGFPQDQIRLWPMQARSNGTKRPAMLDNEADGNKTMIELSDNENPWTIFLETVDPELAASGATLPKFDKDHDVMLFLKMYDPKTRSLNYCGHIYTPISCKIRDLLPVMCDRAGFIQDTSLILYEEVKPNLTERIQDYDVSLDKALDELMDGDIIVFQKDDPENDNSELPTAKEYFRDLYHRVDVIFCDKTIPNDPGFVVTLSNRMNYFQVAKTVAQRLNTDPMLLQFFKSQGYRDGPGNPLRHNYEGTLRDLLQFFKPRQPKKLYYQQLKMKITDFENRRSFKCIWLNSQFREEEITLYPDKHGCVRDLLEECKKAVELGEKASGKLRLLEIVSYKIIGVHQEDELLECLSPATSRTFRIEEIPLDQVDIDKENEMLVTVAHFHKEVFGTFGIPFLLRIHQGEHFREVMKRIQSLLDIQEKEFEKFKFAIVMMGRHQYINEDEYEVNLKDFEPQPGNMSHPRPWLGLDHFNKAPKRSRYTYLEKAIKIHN
Method in brief: as §1

USP8 = biological target: T5, USP8 (UniProt P40818)
T5 sequence (whole entry): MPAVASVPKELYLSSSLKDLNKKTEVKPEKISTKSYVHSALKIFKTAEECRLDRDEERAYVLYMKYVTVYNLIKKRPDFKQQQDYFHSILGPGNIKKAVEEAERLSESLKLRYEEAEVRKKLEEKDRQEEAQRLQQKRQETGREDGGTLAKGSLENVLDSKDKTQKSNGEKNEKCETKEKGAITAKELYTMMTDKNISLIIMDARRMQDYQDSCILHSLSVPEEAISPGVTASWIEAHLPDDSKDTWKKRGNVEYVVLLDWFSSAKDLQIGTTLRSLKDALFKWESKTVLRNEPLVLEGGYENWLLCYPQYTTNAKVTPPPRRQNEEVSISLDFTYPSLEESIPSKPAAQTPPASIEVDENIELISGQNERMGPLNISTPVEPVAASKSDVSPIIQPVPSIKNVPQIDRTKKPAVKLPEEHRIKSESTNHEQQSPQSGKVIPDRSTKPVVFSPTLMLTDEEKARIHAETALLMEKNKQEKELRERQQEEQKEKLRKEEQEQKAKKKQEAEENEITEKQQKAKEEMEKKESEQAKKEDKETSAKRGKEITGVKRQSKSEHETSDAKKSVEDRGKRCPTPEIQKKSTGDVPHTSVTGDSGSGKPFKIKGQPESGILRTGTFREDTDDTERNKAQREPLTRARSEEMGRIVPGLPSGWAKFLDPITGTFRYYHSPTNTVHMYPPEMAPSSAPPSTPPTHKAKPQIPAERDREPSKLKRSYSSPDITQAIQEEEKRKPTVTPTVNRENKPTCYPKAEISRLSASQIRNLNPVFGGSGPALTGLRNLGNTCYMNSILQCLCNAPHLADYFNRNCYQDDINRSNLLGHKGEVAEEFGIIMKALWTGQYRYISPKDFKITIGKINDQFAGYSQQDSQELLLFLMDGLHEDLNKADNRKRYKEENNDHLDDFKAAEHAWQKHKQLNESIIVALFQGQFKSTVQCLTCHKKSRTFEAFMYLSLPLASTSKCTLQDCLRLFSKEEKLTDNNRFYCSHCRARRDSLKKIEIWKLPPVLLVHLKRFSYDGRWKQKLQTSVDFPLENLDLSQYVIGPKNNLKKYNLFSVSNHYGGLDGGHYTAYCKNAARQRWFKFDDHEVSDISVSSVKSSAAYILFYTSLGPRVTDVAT
Method in brief: as §1

Measured: log2 ratio of Biotin-Ahx-Ub-VS probe labelling

COc1ccc(-c2csc(NC(=O)CCl)n2)cc1
inactive: USP42 -0.269 | USP46 -0.355 | USP47 -0.0139 | USP48 -0.611 | USP5 0.0191 | USP54 0.204 | USP7 -0.576 | USP8 -0.316
